Screening data as filed in PubChem.
RGS4-Gao reg: modulates binding of RGS4 to human Galphao; 220,000 tested, 0.33% active; Multiplexed bead flow cytometry; actives lie on both sides; binding response (% of control), % at 10 µM; P09471; in the data active = binding response below about 49% or above about 150%; inactive = in between;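 note: fluorescent Galphao activated with aluminum fluoride binding bead-coupled RGS4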
Target sequence (P09471 whole entry, looked up): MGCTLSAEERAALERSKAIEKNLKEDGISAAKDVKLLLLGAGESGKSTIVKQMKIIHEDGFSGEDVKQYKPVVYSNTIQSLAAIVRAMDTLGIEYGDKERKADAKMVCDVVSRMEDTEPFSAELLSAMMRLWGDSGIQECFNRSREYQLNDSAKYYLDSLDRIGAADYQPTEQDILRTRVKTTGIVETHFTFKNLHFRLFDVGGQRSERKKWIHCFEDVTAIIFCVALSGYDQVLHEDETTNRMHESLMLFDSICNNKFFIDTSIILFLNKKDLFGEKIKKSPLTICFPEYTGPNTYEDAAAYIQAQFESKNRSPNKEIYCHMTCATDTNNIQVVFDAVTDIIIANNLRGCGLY
RGS7-Gao: modulates binding of RGS7 to human Galphao | Multiplexed bead flow cytometry; actives lie on both sides | binding response (% of control), % at 10 µM | 220,000 tested, 0.35% active | AID 1439; in the data active = binding response below about 49% or above about 150%; inconclusive = no clear call, values can overlap the other calls; inactive = in between;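 note: fluorescent Galphao held in activated GDP-AlF4 state binding bead-coupled RGS7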
RGS8-Gao reg: regulators of human RGS8-Galphao interaction; AID 1423; 220,000 tested, 0.34% active; multiplexed bead flow cytometry, RGS8-Galphao binding; actives lie on both sides; P09471; response (percent of control binding), % at 10 µM; in the data active = response below about 60% or above about 140%; inactive = in between;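 note: Galphao activated as the GDP aluminium fluoride complex binding bead-coupled RGS8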
Avidin fluor: compound fluoresces at 488/530 nm on avidin beads | compound fluorescence 488/530 nm, flow cytometry; hits give high values | fluorescence (KMESF) at 10 µM | 220,000 tested, 0.38% active; in the data active = fluorescence above about 47
GSH fluor: GSH bead compound fluorescence profile; GSH beads flow cytometry, compound fluorescence 488/530 nm; hits give high values; fluorescence (KMESF) at 10 µM; 190,000 tested, 0.25% active; in the data active = fluorescence above about 89;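 note: glutathione beads carrying GST-tagged Bcl family fusion proteins plus one bare bead set; values are compound well signal with DMSO vehicle wells as background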
RGS16-Gao HTS: RGS16-Galphao interaction regulator (human) | 220,000 tested, 0.38% active | bead-based flow cytometry RGS16-Galphao binding, fluorescence; actives lie on both sides | O15492+P09471 | AID 1441 | binding response (% of control), % at 10 µM;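 note: Galphao activated by GDP with aluminum fluoride before binding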
RGS-Gao: RGS4-Galphao interaction regulator (human); shares compounds with RGS16-Gao HTS; multiplexed bead flow cytometry, RGS–Galpha-o binding; RGS4–Galpha-o binding response, % at 10 µM; 1,600 tested, 99% active; AID 1504;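 note: fluorescently labeled Galpha-o bound to GDP with aluminium fluoride binding biotinylated RGS beads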
Target sequence (P09471 whole entry, looked up): as above
Target sequence (P49798 whole entry, looked up): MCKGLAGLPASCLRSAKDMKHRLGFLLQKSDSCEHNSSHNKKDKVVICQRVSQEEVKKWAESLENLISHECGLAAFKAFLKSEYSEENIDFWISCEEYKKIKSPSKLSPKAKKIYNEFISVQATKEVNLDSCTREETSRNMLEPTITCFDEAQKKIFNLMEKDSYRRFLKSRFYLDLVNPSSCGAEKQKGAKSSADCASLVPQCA
Avidin counter: counter-screen: compounds disrupting biotin binding to avidin beads. shares compounds with RGS16-Gao HTS. streptavidin beads, fluorescein-biotin binding, flow cytometry. inhibition, % at 10 µM. 1,700 tested, under 10 active. AID 1783;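 active = inhibition above 50%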;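 note: median green fluorescence of gated singlet beads compared with DMSO control wells; 0% = DMSO wells and 100% = complete loss of bead fluorescence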
RGS8-Gao confirm: confirmation of regulators of human RGS8-Galphao interaction | shares compounds with RGS16-Gao HTS | binding response (% of control), % at 10 µM | bead-based flow cytometry RGS8-Galphao binding, fluorescence; actives lie on both sides | AID 1836 | 1,700 tested, 3% active; in the data active = binding response below about 72% or above about 130%; inactive = in between;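 note: Galphao activated as GDP AlF4 complex before binding bead RGS8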
RGS7-Gao single: confirmation of regulators of human RGS7-Galphao interaction; shares compounds with RGS16-Gao HTS; response (percent of control binding), % at 10 µM; bead-based flow cytometry RGS7-Galphao binding; actives lie on both sides; 1,700 tested, 7.8% active; in the data active = response below about 75% or above about 130%; inactive = in between;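 note: fluorescent Galphao activated with GDP and aluminum fluoride binding bead-coupled RGS7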
RGS16-Gao conf: RGS16-Galphao interaction regulation, single point confirmation; shares compounds with RGS16-Gao HTS; bead-based flow cytometry, RGS16-Galphao binding; actives lie on both sides; response (% of control binding), % at 10 µM; 1,700 tested, 4% active; in the data active = response below about 74% or above about 130%; inactive = in between;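 note: Galphao activated as the GDP aluminium fluoride complex binding bead-coupled RGS16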
RGS4-Gao single: confirmation of regulators of human RGS4-Galphao interaction; 1,700 tested, 4% active; RGS4-Galphao binding, multiplexed bead flow cytometry; actives lie on both sides; binding response (% of control), % at 10 µM; shares compounds with RGS16-Gao HTS; in the data active = binding response below about 74% or above about 130%; inactive = in between
RGS19-Gao single: confirmation of regulators of human RGS19-Galphao interaction; shares compounds with RGS16-Gao HTS; bead-based flow cytometry RGS19-Galphao binding; actives lie on both sides; response (percent of control binding), % at 10 µM; 1,700 tested, 5% active; AID 1841; in the data active = response below about 50% or above about 160%; inactive = in between;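 note: 100% = no compound control and 0% = blank background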
* = called active by the depositor; i = inactive; ? = inconclusive; / = not tested or not shown; + = active, no number; [ ] = remark or other dose. Only some compounds are listed: those with a hit (about 1.2% of all), similar ones and a draw of the others. Unless noted, the rule behind the calls is not given here.

SMILES	RGS4-Gao reg	RGS7-Gao	RGS8-Gao reg	Avidin fluor	GSH fluor	RGS16-Gao HTS	Avidin counter	RGS8-Gao confirm	RGS7-Gao single	RGS16-Gao conf	RGS4-Gao single	RGS19-Gao single	others
CCOc1ccc(NC(=O)CC2C(=O)N(CC)C(=S)N2NC(=O)c2ccncc2)cc1 (configuration not stated)	102.0	?	100.8	7	/	102.1	/	/	/	/	/	/
Cc1sc2nc(CN3CCOCC3)nc(N3CCOCC3)c2c1C	115.6	117.1	142.7*[activator]	4	73	413.2	0.1	103.6	105.1	103.4	103.3	102.0	RGS-Gao=115.6*
OC(COc1ccc(Br)cc1)CN1CCOCC1 (configuration not stated)	/	/	/	/	41	/	3.1	104.0	100.8	107.7	100.6	101.4
Cc1nnc(NC(=O)c2ccc(C)c(S(=O)(=O)N3CCOCC3)c2)s1	100.7	100.4	102.3	6	46	99.2	/	/	/	/	/	/
Cc1nccn1S(=O)(=O)c1ccc(Br)cc1Br	145.4	168.4*[activator]	113.9	92*	10	126.7	/	/	/	/	/	/	RGS-Gao=145.4*
N#C/C(=C\c1sc(N2CCOCC2)nc1-c1ccccc1)C(=O)Nc1cccc2ccccc12	140.9	417.3*[activator]	89.8	312*	12	105.1	/	/	/	/	/	/	RGS-Gao=140.9*
CCOC(=O)c1[nH]c(C)c(C(=O)Nc2ccc(F)cc2)c1C	98.0	95.6	101.2	7	25	104.7	/	/	/	/	/	/
CCOC(=O)/C=C1\SCC(=O)N1CC(=O)Nc1ccc(C(C)C)cc1	113.8	110.5	142.0*[activator]	5	19	301.0	-1.0	98.8	100.0	97.2	98.7	99.5	RGS-Gao=113.8*
N#Cc1cc([N+](=O)[O-])cnc1Nc1ccccc1	95.9	96.5	99.5	9	16	95.7	/	/	/	/	/	/
CCOCCCNC(C(=O)Nc1ccc(OC)c(Cl)c1)c1ccccc1 (configuration not stated)	109.3	?	108.0	10	11	109.5	/	/	/	/	/	/
CCN(CC)C(=O)C(=O)N/N=C/c1ccc(C(=O)OC)cc1	103.2	100.7	100.2	14	14	104.5	/	/	/	/	/	/
CC(C)CC(=O)NC1(C(F)(F)F)C(=O)N(CC(C)C)C2=C1C(=O)CC(C)(C)C2 (configuration not stated)	164.9*[activator]	169.0*[activator]	154.9*[activator]	3	9	167.4	0.5	96.4	88.3	93.3	94.0	79.8
O=C1CC(c2ccc(S(=O)(=O)NCCOc3ccccc3)cc2)CN1 (configuration not stated)	/	/	/	/	33	/	1.7	101.1	96.9	99.8	97.4	103.0
CC(=O)N1CCc2cc(S(=O)(=O)NC(Cc3ccccc3)C(=O)Nc3cc(C)ccn3)ccc21 (configuration not stated)	129.4	117.7	153.4*[activator]	5	34	940.5	i	100.4	100.8	101.7	102.4	104.8	RGS-Gao=129.4*
COC(=O)C(NC(=O)c1ccccc1)=C(C)C	101.2	110.2	100.8	21	14	107.1	/	/	/	/	/	/
O=c1c2oc3ccccc3c2ncn1Cc1ccc(Cl)cc1	106.7	106.1	104.5	13	12	107.1	/	/	/	/	/	/
CN1CCN(c2nc3c(c(=O)n(C)c(=O)n3C)n2CC(=O)C23CC4CC(CC(C4)C2)C3)CC1	156.9*[activator]	139.5	116.8	35	48	155.9	-1.6	101.4	99.2	101.4	101.3	95.5
CCc1nc2ccccc2c(=O)n1NC(=O)c1c(O)c2ccccc2n(CC)c1=O	104.4	101.1	98.5	11	17	101.0	/	/	/	/	/	/
COC(=O)C1=C(C)N=c2s/c(=C3\C(=O)Nc4ccccc43)c(=O)n2C1c1ccccc1 (configuration not stated)	118.4	113.8	120.5	5	20	178.8*[activator]	-0.5	102.3	102.5	103.6	100.4	94.3	RGS-Gao=118.4*
COc1ccccc1OCc1csc(NC(=O)c2ccco2)n1	-19.4*	-7.5*	3.4*	-5	47	-41.5	1.1	105.4	104.0	109.5	102.1	115.6
O=C(Nc1cccc2ccccc12)N1CCOCC1	105.7	105.7	102.6	19	28	110.0	/	/	/	/	/	/
Cc1cc(-c2n[nH]c(=S)n2/N=C/c2cc([N+](=O)[O-])ccc2Cl)n[nH]1	83.4	79.0	66.2	7	7	-2.0*	0.1	96.6	123.1	96.0	103.0	92.0	RGS-Gao=83.4*
CNc1ncnc2sc(-c3ccccc3)cc12	24.4*	11.2*	15.8*	0	11	13.5*	1.8	104.3	102.9	104.4	101.6	98.5
O=C(OCCN1C(=O)c2ccccc2C1=O)c1cccs1	129.9	126.0	140.4	6	16	+	/	/	/	/	/	/	RGS-Gao=129.9*
O=C(COC(=O)c1ccc2c(c1)OCO2)NCc1ccc2c(c1)OCO2	124.0	112.5	103.2	7	14	125.8	/	/	/	/	/	/
CCc1nnc(NC(=O)c2ccncc2)s1	86.4	93.4	93.4	10	8	90.9	/	/	/	/	/	/
O=C(c1ccc(F)cc1)N1CCN(C(=O)c2ccc([N+](=O)[O-])cc2)CC1	102.4	105.0	104.3	11	11	100.7	/	/	/	/	/	/
Cc1ccc(S(=O)(=O)N2CCSC2=Nc2ccccc2)cc1	96.3	?	99.4	7	/	98.6	/	/	/	/	/	/
CCOC(=O)/C=C1\SCC(=O)N1CC(=O)Nc1ccc2c(c1)CCC2	104.4	98.5	103.2	11	26	103.2	/	/	/	/	/	/
CC(C)(C)c1ccc(NC(=O)COC(=O)C2=COCCO2)cc1	116.8	109.0	105.5	3	4	-183.3*	0.5	92.8	59.7*	74.6	73.4*	57.4	RGS-Gao=116.8*
